Results published in PubChem BioAssay (NCATS).
Inconclusive results are not listed. Values without a mark were called inactive. The call rests on the fitted dose curve; in most records, active means well fitted inhibition curve with a large enough effect; inconclusive means small, poorly fitted or top-dose-only effect; inactive means flat fitted curve, though single readings scatter.

molecular target: Calcium and integrin-binding protein 1 (Homo sapiens) (UniProt Q99828); experiment: Primary qHTS for Identification of Calcium Integrin Binding Protein 1 (CIB1) Competitor (AID 1508620); conditions: CIB1-GST / FITC-alphaIIb peptide fluorescence polarization; series mostly up to 114 µM; activity change, negative = inhibition: at the top concentration;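 further: GST tagged CIB1 binding a fluorescein labelled alphaIIb integrin peptide tracer; top concentration of the series differs between compounds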
In short: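 Fluorescence polarization competition: CIB1-GST (1 uM final) preincubated with compound 15 min at room temperature, then FITC-labeled alphaIIb peptide (100 nM final) added for another 15 min. Polarization read at Ex 480/Em 540.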
On the % scale 0 is the no-effect control and ±100 the full control effect.

Chain of Calcium and integrin-binding protein 1 (Homo sapiens) (Q99828 whole entry, looked up): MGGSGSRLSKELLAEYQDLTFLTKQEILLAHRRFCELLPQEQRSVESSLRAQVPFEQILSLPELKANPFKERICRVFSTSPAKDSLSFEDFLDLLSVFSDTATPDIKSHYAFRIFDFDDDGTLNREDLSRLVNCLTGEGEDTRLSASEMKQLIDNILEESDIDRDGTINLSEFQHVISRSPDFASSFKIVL

First: C[C@@H]1O[C@@H](O[C@H]2[C@H](O)[C@@H](O)[C@H](O[C@H]3[C@H](O[C@H]4CC[C@@]5(C)C(=CC[C@@H]6C5CC[C@]5(C)[C@@H]7[C@H](C[C@@H]65)O[C@]5(CC[C@@](C)(CO[C@@H]6O[C@H](CO)[C@@H](O)[C@H](O)[C@H]6O)O5)[C@H]7C)C4)O[C@H](CO)[C@@H](O)[C@@H]3O)O[C@@H]2CO)[C@H](O)[C@H](O)[C@H]1O (stereo partly drawn)
Second: CC12CCC(OC3OC(CO)C(O)C(OC4OC(CO)C(O)C(O)C4O)C3O)CC1=CCC1C2CCC2(C)/C(=C3/COC(=O)C3)CCC12O (stereo not drawn)
The “activity change, negative = inhibition” value of the first is higher: 5.28% [at 30.2 µM] for the first, 1.64% [at 30.2 µM] for the second.

Going from `COC(=O)C1(C)CCC2(C(=O)O)CCC3(C)C(=CCC4C5(C)CC(O)C(OC6OCC(O)C(O)C6O)C(C)(CO)C5CCC43C)C2C1` (stereo not drawn) to `C=C1[C@H](OC(C)=O)[C@H]2[C@@H](OC(C)=O)[C@](C)(OC(C)=O)C[C@]2(OC(C)=O)C(=O)[C@H](C)/C=C/C(C)(C)C(=O)[C@H](OC(=O)C(C)C)[C@H]1OC(C)=O`, the “activity change, negative = inhibition” value rises from -4.11% [at 30.2 µM] to -1.23% [at 30.2 µM].

First: C/C=C/c1ccc2c(c1)[C@@H](C)[C@H](c1ccc(O)cc1)O2
Second: Cn1nnc(-c2ccc(-c3ccc(N4C[C@H](COP(=O)(O)O)OC4=O)cc3F)cn2)n1
The “activity change, negative = inhibition” value of the first is higher: 2.49% for the first, -2.9% for the second.

Going from `CO[C@H]1/C=C\O[C@@]2(C)Oc3c(C)c(O)c4c(O)c(c5c(nc6cc(C)ccn65)c4c3C2=O)NC(=O)/C(C)=C\C=C/[C@H](C)[C@H](O)[C@@H](C)[C@@H](O)[C@@H](C)[C@H](OC(C)=O)[C@@H]1C` to `CC(=O)O[C@]1(C(C)=O)CC[C@H]2[C@@H]3C[C@H](C)C4=CC(=O)C=C[C@]4(C)[C@@]3(F)[C@@H](O)C[C@@]21C`, the “activity change, negative = inhibition” value rises from -6.92% to 2.05%.

First: C=C(C(=O)O)[C@@H]1CC[C@@]2(C)CC[C@H](O)[C@@]2(C(C)=O)C1
Second: CC(=O)O[C@@H]1CC(C)=C2[C@H]1[C@H](C)CC[C@H]2/C=C(\C)C(=O)O
The “activity change, negative = inhibition” value of the first is lower: -1.05% for the first, 1.84% for the second.

Compared with `Cc1ccc(F)cc1C(=O)Nc1ccc(C(=O)N2Cc3cccn3Cc3ccccc32)c(Cl)c1`, `CC(=O)c1cc(C(=O)N[C@@H](C)Cn2ccc(-c3ccc(C#N)c(Cl)c3)n2)[nH]n1` is lower in “activity change, negative = inhibition” value: 1.73% for the first, -4.99% for the second.

Compared with `COc1ccc2c(OC)c3ccoc3nc2c1OC`, `CNC(C)C(=O)NC(C(=O)N1CCCC1c1nc(C(=O)c2ccc(F)cc2)cs1)C1CCCCC1` (stereo not drawn) is higher in “activity change, negative = inhibition” value: 0.975% for the first, 4.31% for the second.

Compared with `NC(=O)c1csc(C2OC(CO)C(O)C2O)n1` (stereo not drawn), `CO[C@H]1O[C@@H]2O[C@]3(C)CC[C@H]4[C@H](C)CC[C@@H]([C@H]1C)[C@@]24OO3` is higher in “activity change, negative = inhibition” value: -1.09% for the first, 1.03% for the second.

First: CC(=O)O[C@H]1CC[C@H](C)[C@@]2(C)[C@H](OC(C)=O)c3c(C)coc3C(=O)[C@H]12
Second: CC(=O)OC1C(O)CC2(C)C(CCC(C)C23Cc2c(O)cc(CO)c(C=O)c2O3)C1(C)C (stereo not drawn)
The “activity change, negative = inhibition” value of the first is higher: 0.885% [at 57.7 µM] for the first, -17.5% [at 57.7 µM] for the second.

Compared with `CC(=O)O[C@@H]1c2c3c(cc(O)c2C(=O)O[C@@H]1C)O[C@@]1(C)[C@@H](O)C[C@H]2C(C)(C)C(=O)C=C[C@]2(C)[C@@H]1C3`, `CC(C)c1cc2c(c(O)c1O)[C@@]13CCCC(C)(C)[C@@H]1[C@H](OC3=O)C2=O` is lower in “activity change, negative = inhibition” value: 1.49% [at 57.7 µM] for the first, -13.8% [at 57.7 µM] for the second.

First: C/C(=C/CO)CC[C@@H]1[C@@](C)(O)CCC2C(C)(C)CCC[C@]21C (stereo partly drawn)
Second: CC1(C)CCCC2(C)C1CC(=O)C13CC(CCC12)C(O)(CO)C3 (stereo not drawn)
The “activity change, negative = inhibition” value of the first is lower: -0.454% [at 57.7 µM] for the first, 1.17% [at 57.7 µM] for the second.

First: C=CC(C)(C)c1[nH]c2cc3c(cc2c1CC1NC(=O)C2=CCCN2C1=O)C=CC(C)(C)O3 (stereo not drawn)
Second: COc1ccc([C@@]2(O)c3c(ccc4c3OC(C)(CCC=C(C)C)C=C4)NC(=O)[C@@H]2OC)cc1 (stereo partly drawn)
The “activity change, negative = inhibition” value of the first is higher: -0.0061% [at 57.7 µM] for the first, -1.13% [at 57.7 µM] for the second.

Compared with `C=C1CCC2C(C)(C)C(O)CCC2(C)C1CCC(C)CCO` (stereo not drawn), `C=C1C(OC2OCC(O)C(O)C2O)CC2C(C)(C)C(O)CCC2(C)C1CC/C(C)=C\CO` (stereo not drawn) is higher in “activity change, negative = inhibition” value: -11.5% [at 57.7 µM] for the first, 1.93% [at 57.7 µM] for the second.

Going from `C=C1C(=O)O[C@@H]2C[C@H](C)[C@@]3(O)C=C(C(C)=O)[C@]4(CC3C[C@H]12)C(=O)O[C@H]1C[C@@H](C)C(CCC(C)=O)=CC[C@H]14` (stereo partly drawn) to `CO[C@H]1C[C@@H]2CC[C@@H](C)[C@@](O)(O2)C(=O)C(=O)N2CCCC[C@H]2C(=O)O[C@H]([C@H](C)C[C@H]2CC[C@@H](OP(C)(C)=O)[C@H](OC)C2)CC(=O)[C@H](C)/C=C(\C)[C@@H](O)[C@@H](OC)C(=O)[C@H](C)C[C@H](C)/C=C/C=C/C=C/1C`, the “activity change, negative = inhibition” value rises from -17.1% [at 57.7 µM] to -5.59% [at 57.7 µM].

Compared with `OC[C@@]1(O)CO[C@@H](OC[C@H]2O[C@@H](Oc3c[nH]c4ccccc34)[C@H](O)[C@@H](O)[C@@H]2O)[C@@H]1O`, `COc1cc2c(c(OC)c1CC=C(C)C)C[C@H](c1ccc(O)cc1O)CO2` is lower in “activity change, negative = inhibition” value: -1.15% [at 57.7 µM] for the first, -12% [at 57.7 µM] for the second.

Compared with `CC(C)/C=C1\NC(=O)C(C(C)C)n2c1nc1c(c2=O)C=CC=CO1` (stereo not drawn), `COC(=O)N[C@H](C(=O)N1[C@@H]2CC[C@@H](C2)[C@H]1c1nc2ccc(-c3ccc4c(c3)C(F)(F)c3cc(-c5cnc([C@@H]6CCC7(CC7)N6C(=O)[C@@H](NC(=O)OC)C(C)C)[nH]5)ccc3-4)cc2[nH]1)C(C)C` is higher in “activity change, negative = inhibition” value: -4.61% [at 57.7 µM] for the first, 1.14% [at 57.7 µM] for the second.

Going from `CCC(C)C(=O)O[C@H]1CCC=C2C=C[C@H](C)[C@H](CC[C@@H](O)C[C@@H](O)CC(=O)O)[C@H]21` (stereo partly drawn) to `CC/C=C/CC1=C(CCCCC(CCC(=O)O)OC(C)=O)CCC1=O` (stereo not drawn), the “activity change, negative = inhibition” value falls from -7.46% [at 57.7 µM] to -19.2% [at 57.7 µM].

Going from `CO[C@H]1C[C@@H]2CC[C@@H](C)[C@@](O)(O2)C(=O)C(=O)N2CCCC[C@H]2C(=O)O[C@H]([C@H](C)C[C@@H]2CC[C@H](n3cnnn3)[C@H](OC)C2)CC(=O)[C@H](C)/C=C(\C)[C@@H](O)[C@@H](OC)C(=O)[C@H](C)C[C@H](C)/C=C/C=C/C=C/1C` to `C=C1CCC2C(C(C)(C)O)CCC2(C)CC(O)C(=C)CCC1O` (stereo not drawn), the “activity change, negative = inhibition” value rises from 0.733% [at 57.7 µM] to 1.59% [at 57.7 µM].

`C/C=C/C=C/C=C/C(=O)OC1C=C(C=O)C(O)(C(=O)O)C2(C)CCCC(C)(C)C12` (stereo not drawn) was tested, and the “activity change, negative = inhibition” value was -7.57% [at 57.7 µM].

Work on `CC(=O)O[C@@H]1[C@H](O[C@@H]2O[C@@H](CO)[C@H](O)[C@H]2O)[C@@H](O[C@@H]2O[C@@H](C)[C@H](O[C@@H]3OC[C@@H](O)[C@H](O)[C@H]3O)[C@@H](O)[C@H]2O)[C@H](OC(=O)[C@]23CCC(C)(C)C[C@H]2C2=CCC4[C@@]5(C)CC[C@H](O[C@@H]6O[C@H](C(=O)O)[C@@H](O)[C@H](O)[C@H]6O[C@@H]6O[C@H](CO)[C@H](O)[C@H](O)[C@H]6O)[C@@](C)(C=O)C5CC[C@@]4(C)[C@]2(C)CC3)O[C@@H]1C` (stereo partly drawn) yielded an activity change, negative = inhibition of -9.52% [at 12.4 µM].
